CRFBP-R2 agonist: agonists of CRF-BP/CRF-R2 complex, primary screen, cell-based, HEK293, calcium dye fluorescence, uHTS. AID 588473, 2011. calcium dye fluorescence (FLIPR); percent of saturating CRF peptide response. CRF-binding protein / CRF receptor 2 complex (human). activation, % at 13.2 µM. hit rate 0.46% among 350,000;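 active means activation of at least 50%, plus an integration ratio under a set limit after plate pattern correction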;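 further: plate controls were neutral control wells without compound for no effect and CRF at EC100 for full effect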
ABCB6 inh MLPCN: ABCB6 transporter inhibitors, primary screen, K562-ABCB6 cells, flow cytometry, MLPCN library; K562-ABCB6 porphyrin accumulation, 1 h; stronger effect = lower value; fluorescence ratio to DMSO, % at 10 µM; hit rate 0.19% among 360,000;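 active means fluorescence ratio to DMSO below 75%, the collection mean minus 3 SD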;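 further: signal is porphyrin accumulated inside mitochondria; 100% equals median channel fluorescence of DMSO control wells; lower ratio means ABCB6 inhibition with less porphyrin fluorescence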
MEKK2 mut-MEK5: MEK5 binding signal on mutant MEKK2 PB1, primary screen, biochemical, multiplex bead flow cytometry, Alexa488-MEK5; Alexa488-MEK5 binding to MEKK2 mutant; percent response, % at 10 µM; hit rate 0.35% among 290,000; AID 1530, 2009; in the data active means percent response above about 24%, passing the limit was not always enough
MEKK2 WT-MEK5: modulators of MEK5 binding to wildtype MEKK2, primary screen, biochemical, multiplex bead flow cytometry, Alexa488-MEK5. Alexa488-MEK5 binding to MEKK2 WT; actives lie on both sides. binding response (% of control), % at 10 µM. hit rate 1.1% among 290,000. AID 1531, 2009; in the data active means binding response below about 67% or above about 130%
MEKK3 PB1 HTS: modulators of MEKK3-MEK5 PB1 binding, primary screen, biochemical, wildtype MEKK3, multiplex bead flow cytometry, Alexa488-MEK5; binding response (% of control), % at 10 µM; bead-based flow cytometry, Alexa488-MEK5 binding to MEKK3; actives lie on both sides; 0 = blocked by unlabeled MEK5, 100 = vehicle; hit rate 1.4% among 290,000;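 active means binding response more than 3 SD above or below the average of its plate-row segment, actives on both sides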;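 further: Alexa488 bead fluorescence after subtracting the streptavidin-only scavenger bead signal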
Target sequence (Q99759 whole entry, looked up): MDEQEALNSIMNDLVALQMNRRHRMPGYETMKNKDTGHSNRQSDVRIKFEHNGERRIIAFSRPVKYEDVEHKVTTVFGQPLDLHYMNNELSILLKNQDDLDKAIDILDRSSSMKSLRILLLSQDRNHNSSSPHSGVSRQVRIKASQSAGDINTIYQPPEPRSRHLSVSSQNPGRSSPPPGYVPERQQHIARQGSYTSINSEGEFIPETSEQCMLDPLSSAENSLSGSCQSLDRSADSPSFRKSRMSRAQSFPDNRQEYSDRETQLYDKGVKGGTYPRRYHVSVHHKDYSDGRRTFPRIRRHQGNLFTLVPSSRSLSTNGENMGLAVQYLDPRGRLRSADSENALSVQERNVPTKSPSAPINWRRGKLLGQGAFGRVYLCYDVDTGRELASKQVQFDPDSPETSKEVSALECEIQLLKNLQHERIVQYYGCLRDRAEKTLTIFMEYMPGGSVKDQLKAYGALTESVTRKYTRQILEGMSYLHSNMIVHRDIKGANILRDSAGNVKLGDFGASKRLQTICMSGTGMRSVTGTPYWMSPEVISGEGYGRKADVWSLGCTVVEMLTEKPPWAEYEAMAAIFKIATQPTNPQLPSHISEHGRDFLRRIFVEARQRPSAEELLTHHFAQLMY
CRFBP-R2 block: antagonists of CRF-BP/CRF-R2 complex, primary screen, cell-based, HEK293, calcium dye fluorescence, uHTS; CRF-induced calcium fluorescence; inhibition, % at 11.8 µM; hit rate 0.59% among 350,000;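 active means inhibition of the ligand-induced calcium signal above about 50% at the single tested concentration, limit read from the data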
MEKK2wt confirm: modulators of MEK5 binding to wildtype MEKK2, confirmation, biochemical, single concentration, multiplex bead flow cytometry | hit rate 2.4% among 5,900 | binding response (% of control), % at 10 µM | Alexa488-MEK5 binding to MEKK2 WT; actives lie on both sides | shares compounds with MEKK3 PB1 HTS; in the data active means binding response below about 16% or above about 210%; inactive means in between
MEKK2mut confirm: mutant MEKK2 PB1-MEK5 binding signal retest – biochemical, single concentration, multiplex bead flow cytometry, confirmation | Alexa488-MEK5 binding to MEKK2 mutant | shares compounds with MEKK3 PB1 HTS | hit rate 2% among 5,900 | percent response, % at 10 µM; in the data active means percent response mostly above about 71%, no sharp cut-off; inactive means mostly below about 38%;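 further: higher means compound restores mutant binding toward wildtype level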
MEKK3 confirm: MEKK3 wild-type PB1 binding to MEK5, inhibitors, confirmation, biochemical, bead multiplex flow cytometry, single concentration, wildtype; shares compounds with MEKK3 PB1 HTS; Alexa488-MEK5 binding to MEKK3; stronger effect = lower value; binding response (% of control), % at 10 µM; hit rate 1.8% among 5,900;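 active means binding response below 72% of control, or above a set upper limit, though filed actives all read lower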;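 further: 100% = DMSO only wells and 0% = binding blocked by excess unlabeled MEK5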
* marks the source's active call; other numbers are inactive results; . = not tested or not shown; [ ] = remark or other dose. An excerpt weighted towards active compounds, which were near 2.9% of everything screened.

SMILES	CRFBP-R2 agonist	ABCB6 inh MLPCN	MEKK2 mut-MEK5	MEKK2 WT-MEK5	MEKK3 PB1 HTS	CRFBP-R2 block	MEKK2wt confirm	MEKK2mut confirm	MEKK3 confirm
COc1cc(/C=C2\SC(=S)N(CC(=O)Nc3cccnc3)C2=O)cc(OC)c1OC	4	103	-1	84	107	-23	.	.	.
CCOc1ccc2[nH]c(=O)c(CN(CC3COCCO3)C(=O)c3ccc(C)cc3)cc2c1 (stereo not given)	-2	101	-2	93	89	-7	.	.	.
C=CCNC(=O)c1cc2cccc(OC)c2oc1=O	-1	94	0	113	128*	-9	114	8	109
CCOC(=O)N1CCN(C(=O)CSc2nc(-c3cccc(C)c3)ns2)CC1	1	96	10	134*	147*	38	106	12	106
Cc1sc2nc(CN3CCCC3)nc(N3CCN(S(=O)(=O)c4cccs4)CC3)c2c1C	-2	98	4	145*	103	-20	141	36	109
Cc1ccc(CCN2CC(C(=O)NCCCN3CCCCCC3)CC2=O)cc1 (stereo not given)	4	96	21	138*	95	36	119	5	100
CCN(C(=O)COC(=O)CCCc1c[nH]c2ccccc12)c1c(N)n(Cc2ccccc2)c(=O)[nH]c1=O	0	101	.	.	.	9	.	.	.
Cc1ccc(Cn2c(=N)n(CC(=O)c3ccc([N+](=O)[O-])cc3)c3ccccc32)cc1	3	107	60*	153*	111	-17	167	38	110
CCn1cc(Br)c(C(=O)Nc2ccc(Cl)c(Cl)c2)n1	0	98	-3	97	86	11	.	.	.
CCOc1ccc(/C=C/C(=O)Nc2ccc(C(N)=O)cc2)cc1OC	2	104	-1	103	110	1	.	.	.
O=C(Nc1ccc(Br)cc1)C1CCN(C(=O)c2ccc(F)cc2)CC1	0	105	2	105	150*	-5	98	-11	96
COCC(COS(N)(=O)=O)Cc1ccccc1 (stereo not given)	-1	97	4	139*	105	5	107	7	108
Cc1ccc(S(=O)(=O)N2CCC(C(=O)NCCN3CCCCCC3)CC2)cc1	-1	101	34*	170*	96	6	121	7	94
Nc1cc(=O)[nH]c(SCC(=O)Nc2cc([N+](=O)[O-])ccc2Cl)n1	0	98	4	117	138*	8	101	2	103
CCCn1c2ccccc2c2cnn(CC(=O)NCCCN3CCCC(C)C3)c(=O)c21 (stereo not given)	2	96	4	103	99	-16	.	.	.
O=C(N/N=C/c1cn(Cc2cccc(F)c2)c2ccccc12)c1cc(O)cc(O)c1	5	101	-17	65*[inhibitor]	79*[inhibitor]	-7	74	-13	81
CC(C)CN(C(=O)c1cccc(S(=O)(=O)N2CCN(c3ccc(F)cc3)CC2)c1)C1CCS(=O)(=O)C1 (stereo not given)	3	101	.	.	.	14	.	.	.
COCCn1c(SCC(=O)Nc2cc(C)cc(C)c2)nc2ccccc2c1=O	-3	100	5	112	110	-3	.	.	.
N#Cc1nc(-c2cccc3ccccc23)oc1NCCN1CCCCC1	1	92	12	159*	109	-30	175	49	114
COc1ccccc1N1CCN(C(=O)c2ccc(CSc3ccccc3)cc2)CC1	-2	94	0	107	128*	8	100	1	104
COc1ccc(NC(=S)N2CCN(c3ccc([N+](=O)[O-])cc3)CC2)cc1OC	-1	103	-3	113	118	8	.	.	.
COc1cc(O)c(C(CCN2CCN(c3ccccc3)CC2)c2ccc(N(C)C)cc2)c(OC)c1 (stereo not given)	2	97	9	151*	123	-9	143	19	104
Cc1ccc(Cc2c(C(C)(C)C)nc3ccc(Br)cn23)cc1	.	104	.	.	.	.	.	.	.
CN(C)c1ccc(-c2nnc(-c3ccccc3F)o2)cc1	0	97	26*	104	104	4	96	-5	99
Cc1ccc(C(NC(=O)Nc2ccccn2)C(Cl)(Cl)Cl)cc1F (stereo not given)	0	98	2	101	100	-7	.	.	.
SMILES	CRFBP-R2 agonist	ABCB6 inh MLPCN	MEKK2 mut-MEK5	MEKK2 WT-MEK5	MEKK3 PB1 HTS	CRFBP-R2 block	MEKK2wt confirm	MEKK2mut confirm	MEKK3 confirm
Cc1noc(/C=C/Nc2ccc(F)cc2F)c1[N+](=O)[O-]	3	98	-1	107	108	-7	.	.	.
NC(=O)COC(=O)c1ccccc1OCc1ccccc1Cl	-1	99	457*	640*	125	13	102	3	103
CN(Cc1ccc(C(F)(F)F)cc1)C(=O)C1CCC(=O)N(C2CC2)C1 (stereo not given)	1	93	-3	100	98	-3	.	.	.
O=C(CN1C(=O)c2ccccc2C1=O)Oc1ccc(F)cc1	.	.	4	106	105	.	.	.	.
CC(C)(C)Nc1nc(Oc2ccc(=O)[nH]n2)nc(N2CCOCC2)n1	-1	94	-2	88	75*[inhibitor]	-1	104	0	101
O=C(CSCc1ccc(Br)cc1)N=Nc1c(O)[nH]c2ccccc12	-1	101	1	112	146*	0	105	4	101
COc1ccc(/C=N/Nc2ncnc3sc(C)c(C)c23)cc1	0	97	1	107	133*	-20	106	-3	102
Cc1ccccc1/C=C/c1cc[n+](C)cc1	1	107	-12	88	95	-29	.	.	.

Compound activity as filed in PubChem BioAssay.
